LMP1 NFkB inh – inhibitors of Epstein-Barr LMP1-induced NF-kappaB reporter; LMP1-induced NF-kappaB luciferase reporter cells, luminescence; inhibition, % at 12.5 µM; 350,000 compounds, 0.69% hits; in the data active = inhibition above about 41%; inconclusive = no clear call, values can overlap the other calls;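 also: 0% = neutral control wells and 100% = reference inhibitor control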
TROY NFkB inh – inhibitors of TROY-dependent NF-kB signaling | Q293 LMP1-TROYcd NF-kB luciferase reporter, 4 h | inhibition, % at 10 µM | 360,000 compounds, 0.98% hits | AID 1347056;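 active = compounds whose plate-normalised and pattern-corrected inhibition of the luciferase reporter signal at the single screening dose is 50% or more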
LGR2 inh – blocks bursicon-induced cAMP signaling via Drosophila LGR2; inhibition, % at 9.99 µM; HEK293 LGR2, CRE-luciferase, bursicon-stimulated, 4 h; AID 720647; 380,000 compounds, 0.35% hits;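 active = drop in luminescence signal, shown as inhibition above about 50% in the replicate tests, limit read from the data, passing the limit was not always enough; inconclusive = probably only some replicates passing the limit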;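 also: agonist challenge used bursicon conditioned medium at about half maximal strength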
EWS-Fli inh – blocks EWS/Fli oncoprotein-driven transcription; A673 NR0B1-luciferase reporter, viability-normalised; inhibition, % at 12.6 µM; 350,000 compounds, 0.67% hits; AID 651661;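 active = mean inhibition of at least 50% after viability correction, with every replicate also passing that limit; inconclusive = mean reaches 50% but only one of two replicates passes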;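 also: firefly luciferase signal divided by Alamar Blue viability fluorescence both relative to DMSO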
TWEAK Fn14 block – blocks TWEAK-Fn14 interaction in a reporter cell assay. 360,000 compounds, 2% hits. inhibition, % at 10 µM. TWEAK-stimulated Fn14 reporter cells, luciferase luminescence, 8 h. AID 1159606; in the data active = inhibition above about 50%
DNA binding – small molecule DNA binding by fluorescence polarization. 640 compounds, 2% hits. salmon sperm DNA acridine orange fluorescence polarization. shares compounds with EWS-Fli inh. AC35, µM (series often up to 68 µM), without a hit: at the top dose activity change, negative = DNA binding;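 active = fitted curve reaches a 35% signal fall AC35 below twice the sample's top valid tested dose, actives reach about 48 µM in these data; inactive = the rest, including activity in the rising direction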;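 also: lower polarization ratio signals compound binding to DNA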
Numbers without * were called inactive; ? = inconclusive; . = no result shown. Rows were chosen to be rich in hits. Some 2.6% of all compounds tested hit in one or more screens of this group.

SMILES	LMP1 NFkB inh	TROY NFkB inh	LGR2 inh	EWS-Fli inh	TWEAK Fn14 block	DNA binding
CO[C@H]1CN(C)C(=O)c2cc(NC(C)=O)ccc2OC[C@H](C)N(C(=O)CC2CC2)C[C@@H]1C	.	.	-3.7	-5.5	.	.
CC(C)(C)[S@@](=O)N1Cc2cc(C(=O)NCCc3ccncc3)nc(-c3cccc(-c4ccc(C#N)cc4)c3)c2[C@H]1CCO	.	.	2.3	-2.0	.	.
S=c1[nH]nc(-c2cc(-c3ccccc3)n[nH]2)n1/N=C/C(Br)=C/c1ccccc1	.	-35.7	0.6	75.0*	75.4*	0.3%
COc1ccc(OC)c(-c2nnc3n2N=C(c2ccc(OC)c(OC4CCCC4)c2)CS3)c1	48.3*	46.5	.	52.2*	13.0	-12.8%
C[C@@H]1CN([C@@H](C)CO)S(=O)(=O)c2ccc(C#CCN(C)C)cc2O[C@@H]1CN(C)Cc1ccncc1	.	.	3.7	53.4*	.	-7.3%
CN(C)[C@@H]1CCC[C@@H]1OC(=O)C(c1ccccc1)c1ccccc1	-0.9	6.2	7.3	87.3*	13.1	-1.4%
FC(F)(F)c1cccc(Nc2cc(-c3ccccc3)nc3ncnn23)c1	3.7	-7.8	-2.3	29.2	-4.0	.
CCN(Cc1ccccc1)c1ccc(/C=N/N=C(N)N)cc1	-10.0	34.2	61.7*	57.3*	44.5	-12.4%
CN(C(=O)COC(=O)c1cc(-c2ccccc2Cl)nc2ccccc12)C1CCS(=O)(=O)C1 (stereo not drawn)	-1.5	1.4	6.9	84.5*	-15.4	-2.4%
CO[C@H]1CN(C)C(=O)c2cc(NC(=O)c3ccccc3F)ccc2OC[C@H](C)N(C(C)=O)C[C@H]1C	.	.	-11.7	16.4	.	.
COc1ccc(/C=C2\SC(=O)N(CCCC(=O)Nc3cc(Cl)ccc3C(=O)O)C2=O)cc1	74.1*	84.5*	30.2	85.1*	104.0*	-9.5%
COc1cc(/C=N\Nc2nc(-c3ccc(C)cc3)c(NC(C)=O)s2)ccc1O	3.3	-16.5	-1.5	54.2*	19.9	-10.7%
COC(=O)Cc1[nH]n(-c2nc3ccccc3s2)c(=O)c1C(C)=Nc1ccc(C)cc1	81.6*	81.8*	53.2*	77.4*	91.2*	4.2%
C[C@H]1CN([C@@H](C)CO)C(=O)c2cc(NS(=O)(=O)c3ccc(Cl)cc3)ccc2O[C@H]1CN(C)Cc1ccc(C(=O)Nc2ccccc2N)cc1	.	.	-15.2	60.8*	.	-11.8%
COc1ccc(C2NCCc3c2[nH]c2ccccc32)cc1CN1CCc2cc(OC)c(OC)cc2C1C (stereo not drawn)	-20.5	7.5	.	.	-23.1	.
Cc1c(O)ccc2c(CN3CCN(Cc4ccccc4)CC3)cc(=O)oc12	1.0	-19.4	13.6	-8.5	-37.5	.
CC1(C(=O)NCc2ccco2)Cc2c(-c3cccc(C(N)=O)c3)ccnc2O1 (stereo not drawn)	.	-0.6	-20.0	52.7*	28.3	-11.4%
CC1=C(C(=O)Nc2ccccc2)C(c2ccncc2)C(C#N)=C(SCC(=O)NC(C)C)N1 (stereo not drawn)	4.3	1.9	.	.	4.4	.
CC(=O)N1CCCC(c2cc(C(=O)Nc3ccccc3)no2)C1 (stereo not drawn)	.	80.1*	88.4*	74.9*	101.1*	-1.8%
O=C(NC1CCCC1)N1CCCCN2[C@@H](CO)[C@@H](c3ccc(/C=C/c4ccccc4)cc3)[C@@H]2C1	.	.	26.2	72.7*	.	9.2%
Nc1ccc2c(c1)OC1(CCCC1)O2	59.1*	67.9*	15.4	68.2*	90.1*	-5.5%
Cc1nc2ncccn2c1-c1csc(Nc2ccc(O)cc2)n1	18.4	0.5	0.3	58.3*	-2.4	9.2%
CC1CCc2nc(NC(=O)Cc3cccs3)sc2C1 (stereo not drawn)	-25.6	-46.0	.	.	-22.8	.
N#C[C@H]1[C@@H](c2ccccc2C2=CCCC2)[C@@H](CO)N1C(=O)C1CCCC1	.	.	9.0	-3.5	.	.
C[C@@H]1CN([C@@H](C)CO)C(=O)c2cc(C#CCN(C)C)cnc2O[C@@H]1CN(C)Cc1ccc(-c2ccccc2)cc1	.	.	-11.8	35.5	.	.
SMILES	LMP1 NFkB inh	TROY NFkB inh	LGR2 inh	EWS-Fli inh	TWEAK Fn14 block	DNA binding
CCCC#Cc1ccc2c(c1)O[C@@H](CN(C)C(=O)c1ccncc1)[C@@H](C)CN([C@H](C)CO)S2(=O)=O	.	.	0.5	-5.0	.	.
CN(C)c1ccc(-c2ccnc3c2CC(C)(C(=O)NCc2ccco2)O3)cc1 (stereo not drawn)	.	16.8	-5.1	64.1*	30.2	3.4%
COc1ccc2oc(-c3ccccc3)cc(=O)c2c1	.	4.9	63.9*	60.3*	73.8*	-3.7%
c1ccc(Nc2nnc(-c3ccc4c(c3)OCO4)o2)cc1	.	.	91.7*	78.9*	.	3.0%
CCN(Cc1ccc2c(c1)OCO2)C(=O)/C=C/c1cccc(Br)c1	-5.4	-36.5	-9.9	0.4	-33.4	.
CN(C)c1ncnc2c1ccn2C1OC(CO)C(O)C1O (stereo not drawn)	7.1	-57.8	22.7	62.5*	-15.3	13.7%
CC1(C)Oc2cc3oc(-c4cc(O)cc(O)c4)cc3cc2CC1O (stereo not drawn)	19.5	80.1*	82.5*	75.8*	76.2*	-1.2%
C[C@@H]1CN([C@H](C)CO)C(=O)c2cc(/C=C/c3ccccc3)cnc2O[C@@H]1CN(C)Cc1ccccc1F	.	.	1.1	-1.8	.	.
Cc1[nH][nH]c(=O)c1C(c1c(C)[nH][nH]c1=O)c1cn(Cc2ccc(F)cc2)c2ccccc12	0.2	14.6	.	.	14.5	.
O=C(NC[C@@H]1N[C@@H](CO)[C@H]1c1ccc(C2=CCCCC2)cc1)c1cccc(F)c1	.	.	-3.7	59.0*	.	-0.2%
c1ccc(-c2noc(C3CCC3)n2)nc1	.	-7.6	-15.5	-44.4	1.2	.
CC(C)(C)c1ccc(Oc2ccc(N)cn2)cc1	.	3.7	-15.2	71.3*	24.2	-13.6%
COC(=O)c1ccccc1-c1c2ccc(=N)cc-2oc2cc(N)ccc12	12.3	17.5	12.5	85.5*	53.0*	<0.03µM*
COc1ccccc1C(NC(C)=O)c1cc(Cl)c2cccnc2c1O (stereo not drawn)	31.2	-8.4	11.8	10.7	-3.0	.
COC(=O)C[C@H]1CC[C@@H]2[C@H](COc3ccc(NC(=O)Nc4cc(C)cc(C)c4)cc3C(=O)N2C)O1	.	.	3.5	17.2	.	.
COc1ccc(OC)c(NC(=O)c2nc3ccccc3s2)c1	-30.6	-33.9	-30.4	-14.4	-18.6	.
Cc1ccc(/C=N/Nc2ccc(C(=O)O)cc2)o1	-13.4	-33.1	5.7	-54.9	18.4	.
CC(C)(C)c1ccc(Oc2ccc(NC(=O)c3ccccc3C(=O)O)cn2)cc1	.	14.9	4.4	62.8*	34.7	2.2%
C[C@@H]1CN([C@H](C)CO)C(=O)c2cc(NC(=O)Nc3ccccc3)ccc2O[C@@H]1CN(C)Cc1ccc(C(=O)Nc2ccccc2N)cc1	.	.	3.6	55.2*	.	-10.7%
Cc1ccc2nc(-c3ccccc3)nn2c1	64.0*	61.6*	86.3*	71.8*	94.2*	-12.2%
COC(=O)CSc1ccc2nnc(-c3ccc(OC)c(OC)c3)n2n1	-1.5	5.2	13.5	22.3	-47.7	.

Assay outcomes deposited in PubChem by several laboratories.
